Out of some 69,000 compounds screened, about 8,600 (12%) showed an effect of 50% or more. This excerpt belongs to a sample that is enriched for strong results.
system: Plasmodium berghei; assay: Screen against P. berghei liver stage (PbLuc), transformed with Luciferase, at 10uM; format: functional, HepG2; conditions: tested at 10 uM

| Structure (SMILES) | INHIBITION |
| --- | --- |
| Cc1ccc(N2CCC3(CN(CCO)CCC3(F)F)C2)nn1 (stereo unspecified) | 39.5% |
| COc1cc(CNCc2ccc(C(C)O)cc2)cc2c1OCO2 (stereo unspecified) | 49.3% |
| N#CCSCCCN1CCN(C(=O)C2CCCC2)CC1 | 50.7% |
| Nc1cc(N2CCCC(CO)(Cc3ccccc3F)C2)nc(N)n1 (stereo unspecified) | 75.1% |
| CC(C)NC(=O)N1C[C@H](OCc2cccnc2)[C@H]2COC[C@H]21 | -18.2% |
| O=C(NCCNC(=O)C1Cc2cc(F)ccc2O1)C1CCCCC1 (stereo unspecified) | -0.529% |
| CN(C)S(=O)(=O)c1ccc(CNC(=O)C2CC(=O)N(C(C)(C)C)C2)cc1 (stereo unspecified) | -3.305% |
| COC(=O)CC(c1cccs1)c1oc(C)cc(=O)c1O (stereo unspecified) | 27.5% |
| CC[S+](CC)[c-]1c(=O)[nH]c(=O)n(CCc2ccc(F)cc2)c1=O | -17.6% |
| O=C(CCN1CCCC1=O)Nc1cnn(-c2ccccc2Cl)c1 | -46.4% |
| Cc1noc(C2CCN(C(=O)c3ccc(NC4CC4)nc3)CC2)n1 | 59.7% |
| CCCn1cnc(NC(=O)NCC2CCS(=O)(=O)C2)n1 (stereo unspecified) | 42.6% |
| CC(C)CN1C(=O)CO[C@@H]2CN(C(=O)CC(F)(F)F)C[C@H]21 | 54.1% |
| O=C(CCn1cccc1)NCc1ccc(CN2CCCCCC2)o1 | 37.4% |
| Cc1cccc(OCC(O)CN2CCC(Cn3cccn3)CC2)c1 (stereo unspecified) | 47.1% |
| NC(=O)NC(CC(=O)NCCc1cccc(F)c1)c1ccccc1 (stereo unspecified) | 20.5% |
| CN(C)CC1(O)CCN(C(=O)Cc2ccc3c(c2)CCCC3)C1 (stereo unspecified) | 20.6% |
| CC1CCN(CCNC(=O)C2CCN(C(=O)C3CC3)CC2)CC1 | -8.23% |
| COCC1CN(c2ccc(C#N)c(Cl)c2)CCO1 (stereo unspecified) | 96.1% |
| CC[C@H](C)[C@@H](CO)NC(C)Cc1ccc(F)cc1 (stereo partly specified) | 8.24% |
| CN1CCN(CCOc2ccc(NC(=O)c3ccncc3)cc2)CC1 | 27% |
| NC(=O)c1ccccc1Oc1cnc(C2CCCN2)cn1 (stereo unspecified) | -38.3% |

| Structure (SMILES) | INHIBITION |
| --- | --- |
| CN(C)c1ncnc2c1CCN(S(=O)(=O)c1cccc(Cl)c1Cl)C2 | 42.7% |
| CC(NCCNS(=O)(=O)c1cccc(Cl)c1)C1CCOCC1 (stereo unspecified) | 67.1% |
| NC(c1ccccc1)c1ccc(OC(F)F)cc1 (stereo unspecified) | 29.3% |
| O=C(CCn1cncn1)NCC1CCOC1 (stereo unspecified) | 54.5% |
| CCOC(=O)[C@]12CCCN(Cc3nccs3)C[C@H]1CN(C(C)=O)C2 | -1.64% |
| NCC1CCC(c2c(C(=O)NCCO)sc3ccccc23)CC1 (stereo unspecified) | -11.4% |
| CNc1ncc(CN(C)C(=O)c2cccc(CC3CCNCC3)c2)cn1 | 19.1% |
| COCC(=O)Nc1cc(Br)cnc1OCC(F)(F)F | 26% |
| COc1ccccc1C(O)CNC(=O)NCc1cc[nH]n1 (stereo unspecified) | 26.4% |
| CC1CCCN(c2nccn3c(=O)[nH]nc23)C1 (stereo unspecified) | 17.6% |
| O=C(NCc1cncc2c1CCN(C1CCOCC1)C2)c1ccno1 | 34.5% |
| CC(C)(C)CC(=O)NCCCn1cncn1 | 40.6% |
| O=C(O)[C@]12CCCN(Cc3cccs3)C[C@H]1CN(c1ncccn1)C2 | -7.24% |
| COC1CCCOC12CCN(C(=O)NCc1ccco1)CC2 (stereo unspecified) | 4.52% |
| Cc1noc(OCc2ccc(C#N)cc2)n1 | 64.5% |
| CC(C)CN1C(=O)CO[C@@H]2CN(C(=O)N3CCOCC3)C[C@H]21 | 29% |
| CN(C)C1CCN(Cc2cnc(S(C)(=O)=O)n2CC2CCCCC2)C1 (stereo unspecified) | 81.6% |
| O=C1CC[C@H](C(=O)N(CCc2ccccc2)C2CCOC2)N1 (stereo partly specified) | 55% |
| Cc1nc(COc2ccc(CNCCn3cccn3)cc2)cs1 | 88.5% |
| c1ccc(OCCCNCCn2cccn2)cc1 | 38.7% |
| COc1ccccc1OCC(=O)NS(=O)(=O)c1cccnc1 | 29.8% |
| Cc1nc(O)cc(C2(C)CCCNC2)n1 (stereo unspecified) | 1.4% |

| Structure (SMILES) | INHIBITION |
| --- | --- |
| O=C(NC1CCN(CC2CC2)C1)c1ccc(N2CCC(O)CC2)cc1 (stereo unspecified) | 77.7% |
| Cc1cnn(CC2CCCN2Cc2ncc(-c3ccc(F)cc3)o2)c1 (stereo unspecified) | 2.3% |
| N#Cc1cc(Cl)ccc1N1CCOC(C(N)=O)C1 (stereo unspecified) | 32.5% |
| O=C(NCCCn1cccn1)C1COCC(=O)N1Cc1ccccc1 (stereo unspecified) | 49% |
| CC(C)CN1CCC2(C1)CN(S(=O)(=O)c1cn(C)cn1)C2 | 35.8% |
| Cc1c(I)cccc1C(=O)NCc1ncc[nH]1 | 57% |
| CN(C)C(=O)CN1CCC2(CCN(S(=O)(=O)C3CC3)CC2)C1=O | 32.1% |
| OCCCN1CCCC1c1nc(Cc2ccc(F)cc2)no1 (stereo unspecified) | 14.9% |
| Cc1occc1C(=O)N1CCC2(CCN(Cc3cccs3)C2)CC1 | -33.9% |
| Cn1ccc(C(=O)N2CCCC2c2cc[nH]n2)n1 (stereo unspecified) | 21.925% |
| COCC(=O)NCc1ccc(-c2ncncc2C(=O)N(C)C)cc1 | 26.15% |
| Cc1ccccc1S(=O)(=O)N1CCc2c(ncnc2N(C)C)C1 | 66.1% |
| CN(C)c1cc(CNC(=O)NCC2(C)CCCS2)ccn1 (stereo unspecified) | -15.5% |
| CCN1CCC(NC(=O)CN2CC(n3nc(C)cc3C)C2)CC1 | 23.5% |
| O=C(NCC(F)F)c1ccc(S(=O)(=O)NCCc2ccncc2)cc1 | 52.2% |
| Cc1ccc(NC(=O)c2n[nH]c(-n3cnnc3)n2)cc1 | -5.59% |
| O=C(Cn1cnc2ccccc2c1=O)Nc1cc(C2CC2)n[nH]1 | 89.4% |
| O=C(NCc1cncc2c1CCN(C1CCOC1)C2)c1ccco1 (stereo unspecified) | 0.71% |
| COc1ccc(F)cc1-c1ccccc1CC1CNCCNC1=O (stereo unspecified) | 23.595% |
| Cc1ccc(C2CN(CCCS(=O)(=O)C(C)C)CCO2)c(C)c1 (stereo unspecified) | -20.3% |
| COc1ccc(CNCc2cn(C)nc2C)cc1 | 24.8% |
| CN(C)[C@@H]1CCN(C(=O)c2ccsc2)[C@H]1Cc1cccnc1 | 38.1% |

| Structure (SMILES) | INHIBITION |
| --- | --- |
| O=c1c2ccccc2ncn1Cc1cc(C2CC2)[nH]n1 | 18.5% |
| Cc1ncc(CN)c(-c2cn(C)c3ccccc23)n1 | 9.05% |
| O=C(NCCCO)NCCc1cc(F)ccc1F | 22.6% |
| COc1cc(CNCC(O)c2ccccc2)cc2c1OCO2 (stereo unspecified) | -54.6% |
| CC(C)(O)CCc1ccc(C(=O)N2CCN(CCS(C)(=O)=O)CC2)cc1 | 16.8% |
| CN(CCc1ccccc1)c1cnn(CC2COCCO2)c(=O)c1 (stereo unspecified) | -42.8% |
| O=C(c1nn(-c2ccccc2F)cc1O)N1CCCSCC1 | -21.7% |
| O=C(NCc1ccco1)[C@H]1CC[C@@H]2[C@@H](CCN2Cc2nccs2)O1 | -30.1% |
| CC(C)OCc1nn(C)c2c1CN(Cc1cccs1)CC2 | 35.8% |
| CCOC(=O)[C@]12CCCN(Cc3nccs3)C[C@H]1CN(CCOC)C2 | -14.4% |
| CCOCCOC(C)C(=O)Nc1ccc2ccn(CC(=O)NC)c2c1 (stereo unspecified) | 13.9% |
| O=C(CCn1cncn1)NCC(c1ccco1)N1CCCC1 (stereo unspecified) | -49.5% |
| O=C(C1CCOC1)N1CCN(CCn2cccn2)c2ncccc2C1 (stereo unspecified) | 11.3% |
| O=C(Nc1ccc(Cn2cccn2)cc1)N1CCC2(CC1)OCCO2 | 41% |
| CN1CCc2onc(CNc3ncccn3)c2C1 | 19.5% |
| COc1cc(NCc2ccncc2)c(-c2nn[nH]n2)cc1OC | -34.6% |
| O=C(c1ccc(S(=O)(=O)NCCc2ccccn2)cc1)N1CCCC1 | 30.3% |
| COc1c(Br)c(CC2CC(CO)=NO2)c(Br)c2c1OCO2 (stereo unspecified) | 42.4% |
| c1ccc(CN2CCOC3(CCN(c4ncccn4)CC3)C2)nc1 | 14.2% |
| O=C(CCc1nc2ccccc2[nH]1)NC1CCOC2(CCOCC2)C1 (stereo unspecified) | 47.6% |
| CC(=O)N[C@@H]1CN(Cc2nc3ccccc3[nH]2)C[C@H]1c1ccc(C)o1 | 39% |
| Cc1cc(C)n(CC(C)CNC(=O)[C@@H](C)NC(=O)OC(C)(C)C)n1 (stereo partly specified) | -45.8% |

| Structure (SMILES) | INHIBITION |
| --- | --- |
| COC(=O)c1ccc(CNCc2cn(C)nc2C)cc1 | 70.8% |
| CCCN1CCCC1c1nc(Cc2ccc(F)cc2)no1 (stereo unspecified) | 23.5% |
| CC(C)CC(C)(CNC(=O)c1cnccn1)NC(=O)c1cnccn1 (stereo unspecified) | 25.4% |
| Cc1ccc(N2CC[C@H]3OCC[C@@]3(C(=O)NC(C)C)C2)nn1 | 35.1% |
| O=C(NC1CC1)c1cc(C2CCCN(Cc3ccccn3)C2)no1 (stereo unspecified) | -8.12% |
| CN(Cc1nc(C2CC2)no1)C(=O)c1cccc(CC2CCNCC2)c1 | 59.7% |
| CNC(=O)C1CCCCN1C(=O)CCn1cnc2sccc2c1=O (stereo unspecified) | 52.6% |
| Cc1c(I)cccc1C(=O)NCc1nnc[nH]1 | 51.5% |
| CN(Cc1nc(-c2ccccc2)no1)Cc1cnc(N2CCOCC2)s1 | 25.8% |
| COC(=O)c1sccc1S(=O)(=O)N1CCC(Oc2cnccn2)CC1 | 53.7% |
| CCCOc1ccc2c(c1)OCC(C(=O)NC(C)Cn1cccn1)=C2 (stereo unspecified) | 30.9% |
| COCC1CN(C(=O)Nc2ccc(Cl)cc2Cl)CCO1 (stereo unspecified) | 6.85% |
| Cc1ccc(CN2CCC3(CCN(c4cnn(C)c4)C3=O)C2)s1 (stereo unspecified) | 1.94% |
| Cc1cccc(C)c1Oc1ncccc1CNC(=O)C1COC(=O)N1 (stereo unspecified) | 53.8% |
| CCOC(=O)[C@]12CCCN(Cc3ccsc3)C[C@H]1CN(CCOC)C2 | -74.6% |
| COCCC1(C(=O)O)CCCN(CCc2ccccc2)C1 (stereo unspecified) | 31.6% |
| Cn1cnc(C(=O)N2CC3(CCN(S(=O)(=O)c4ccccc4)C3)C2)c1 | -4.02% |
| O=C(NCc1ncc[nH]1)c1c(F)cccc1I | 25.5% |

Source: ChEMBL document CHEMBL4513216, “Probing the Open Global Health Chemical Diversity Library for Multistage-Active Starting Points for Next-Generation Antimalarials” (ACS Infect Dis, 2020)
